{
  "source": "PubChem BioAssay AID2314",
  "about": "(National Center for Advancing Translational Sciences (NCATS), 2010)",
  "note": "“And” between values parts separate entries of the source, which are not always exact repeats. Identical values can stand only once. Among all 300,000 compounds or so, about 37,000 (12%) were called active. The sample holds actives, similar compounds and a random draw of the others, so the mix is not that of the screen. A number with no mark means an inactive call. Rule as the data show it: active = max response mostly above about 13% (no sharp cut-off); inactive = mostly below about 14%.",
  "data": [
    {"experiment": "Cycloheximide Counterscreen for Small Molecule Inhibitors of Shiga Toxin; also: read at 38.3 µM for the half of the compounds with a filed dose; 0% is about no effect", "conditions": "cell reporter, cycloheximide protein synthesis inhibition counterscreen; active compounds read high", "values": [
      {"compound": "CC(OC(=O)c1ccc2noc(-c3ccccc3)c2c1)C(N)=O", "note": "(stereo unspecified)", "max response": "2.78%"},
      {"compound": "COc1ccc(OCC(=O)Nc2cc(C)c(Cl)cc2OC)c([N+](=O)[O-])c1", "max response": "13.9% (active)"},
      {"compound": "CCCOc1ccc(Cc2c(O)nc(N)[nH]c2=O)cc1C", "max response": "-2.37%"},
      {"compound": "CC1CC2=C(CC1/C=N/NC(N)=S)C(C)(C)CCC2", "note": "(stereo unspecified)", "max response": "-1.08%"},
      {"compound": "Nc1nc(NCc2ccccc2)n(-c2ccccc2)n1", "max response": "-3.49%"},
      {"compound": "Cc1ccc(NC(=O)C(=O)NCc2ccco2)c(C)c1", "max response": "41.1% (active)"},
      {"compound": "COc1c(O)cc2oc(-c3ccc(O)c(O)c3)cc(=O)c2c1O", "max response": "43% (active) and 45.2% (active)"},
      {"compound": "Cc1cc(N2C(=O)C(O)=C(C(=O)c3ccc(C)o3)C2c2ccc(OCc3ccccc3)cc2)no1", "note": "(stereo unspecified)", "max response": "-0.599%"},
      {"compound": "CCN(CC)c1ccc([N+](=O)[O-])c2cccnc12", "max response": "0.792%"},
      {"compound": "Cc1ccc(-n2ncc3c2CC(C)(C)CC3NC(=O)Cc2c(C)noc2C)cc1", "note": "(stereo unspecified)", "max response": "1.83%"},
      {"compound": "O=C(c1ccc2c(c1)OCO2)N1CCN(C(=O)c2ccco2)CC1", "max response": "-3.05%"},
      {"compound": "Cc1nn(Cc2ccc(Cl)cc2)c(Cl)c1/C=N/NC(=O)c1cccnc1", "max response": "-2.03%"},
      {"compound": "Cn1c(Cc2cccs2)nnc1SCC(=O)Nc1ccccc1", "max response": "-0.893%"},
      {"compound": "O=Cc1ccc(Oc2cccc(C(F)(F)F)c2)nc1", "max response": "15%"},
      {"compound": "O=C(NCc1ccco1)c1cccn2c(=O)c3c4c(sc3nc12)CCCC4", "max response": "13.5%"},
      {"compound": "CCCN1CCN(C(=O)CCCNC(=O)c2ccc(Cl)cc2)CC1", "max response": "-2.8%"},
      {"compound": "COC(=O)c1cc(NC(=O)c2nn(C)c(=O)c3ccccc23)cc(C(=O)OC)c1", "max response": "-2.61%"},
      {"compound": "CC(C)(C)OC(=O)CNC(=O)c1[nH]cnc1C(=O)N[C@@H](Cc1ccccc1)C(=O)OCc1ccccc1", "max response": "-1.14%"},
      {"compound": "CCOc1ccccc1NS(=O)(=O)c1c[nH]c(C(=O)OC)c1", "max response": "-0.295%"},
      {"compound": "CCC(C)[C@H](NC(=O)N1CCn2c1nc1ccccc12)C(=O)NCc1ccc(OC)cc1", "note": "(stereo partly specified)", "max response": "7.87%"},
      {"compound": "CCCc1cc(=O)oc2c(C)c(OCC(=O)N3CCC(C(=O)O)CC3)ccc12", "max response": "-2.94%"},
      {"compound": "Cc1cc(NC(=O)CSc2nc(=O)cc(N)n2-c2ccc(F)cc2)no1", "max response": "-1.93%"},
      {"compound": "O=C(O)c1ccc(N=NN2CCOCC2)cc1", "max response": "39% (active)"},
      {"compound": "COc1ccc(N(CC(=O)N2CCCCCC2)S(=O)(=O)c2ccccc2)cc1", "max response": "4.89%"},
      {"compound": "O=C(NCc1cccs1)c1cc(-c2ccccn2)nc2ccc(Br)cc12", "max response": "-5.76%"},
      {"compound": "COc1ccc(CCNC(=O)c2ccccc2OCc2ccccc2)cc1", "max response": "-1.84%"},
      {"compound": "OC(COc1ccc(CN2CCSCC2)cc1)CN1CCCCC1", "note": "(stereo unspecified)", "max response": "0.684%"},
      {"compound": "Cc1nnc(N/N=C/c2cccs2)[nH]c1=O", "max response": "-2.07%"},
      {"compound": "CCC1(CC)Cc2ccccc2-c2nc(CCl)[nH]c(=O)c21", "max response": "-3.16%"},
      {"compound": "CCOC(=O)c1csc(NC(=O)c2ccc(S(=O)(=O)N3CCCC3)cc2)n1", "max response": "-1.54%"},
      {"compound": "CN(C)/C=C(\\C=[N+](C)C)c1[nH]ncc1[N+](=O)[O-]", "max response": "-6.11%"},
      {"compound": "COC(=O)c1ccc2c(C(C)(C)O)c(C(C)(C)O)[nH]c2c1", "max response": "14.2% (active)"},
      {"compound": "O=C(N/N=C\\c1cc2c(cc1Cl)OCO2)c1ccc(Br)s1", "max response": "-4.62%"},
      {"compound": "O=C(c1cc(COc2ccc(F)c(F)c2)on1)N1CCOCC1", "max response": "42.1% (active)"},
      {"compound": "O=C(Cc1cccs1)Nc1cccc(-c2nc3ccccc3[nH]2)c1", "max response": "11.5%"},
      {"compound": "COc1ccccc1N=Cc1c(O)c2ccccc2oc1=O", "max response": "9.95%"},
      {"compound": "Cc1ccc(-c2cnc(NC(=O)CCC(=O)N(C)Cc3ccccc3)n2C)cc1", "max response": "1.02%"},
      {"compound": "COc1ccc(C(C(=O)NC2CCCCC2)N(C(=O)Cc2c[nH]c3ccccc23)c2ccccc2)cc1OC", "note": "(stereo unspecified)", "max response": "-2.16%"},
      {"compound": "CCCNC(=O)c1ccc(N2CCC3(CC2)CC(c2ccc(Cl)cc2)=NO3)c([N+](=O)[O-])c1", "max response": "-0.889%"},
      {"compound": "Cc1cccc(N(C)C(=O)CN2C(=O)COc3ccc(S(=O)(=O)N4CCCCCC4)cc32)c1", "max response": "-2.56%"},
      {"compound": "O=C(CSc1nc2ccccc2o1)N1CCN(c2ccccc2)CC1", "max response": "-3.14%"},
      {"compound": "O=C(Nc1nnc(S(=O)(=O)N2CCCCCC2)s1)c1cccc(Br)c1", "max response": "-2.43%"},
      {"compound": "Cc1ccccc1NC(=O)C1CCN(C(=O)NC2CCCCC2)CC1", "max response": "-2.51%"},
      {"compound": "CCc1cc(-c2nnc(SCC(=O)NC3CC3)n2C)cs1", "max response": "5.72%"},
      {"compound": "S=C(NCc1cccnc1)Nc1ccc(Cl)cc1Cl", "max response": "9.37%"},
      {"compound": "CCOC(=O)c1c(Cc2ccc(Cl)cc2)c[nH]c1C", "max response": "26.8% (active)"},
      {"compound": "CCOc1cccc(NC(=O)CC#N)c1", "max response": "-0.681%"},
      {"compound": "CCNC(=O)CCc1nc(-c2ccc(C)cc2)no1", "max response": "18.6% (active)"},
      {"compound": "O=C(COC(=O)c1ccc(O)cc1)Nc1nccs1", "max response": "9.78% (active)"},
      {"compound": "CC(C)c1ccc(NC(=O)Cn2ncc3ccccc32)cc1", "max response": "29% (active)"},
      {"compound": "O=C(NCCc1ccccn1)c1cc(-c2ccc(Cl)cc2)nc2ccccc12", "max response": "-4.89%"},
      {"compound": "O=C(Nc1c2c(nn1-c1cccc(Cl)c1)CS(=O)(=O)C2)c1cccs1", "max response": "-4.62%"},
      {"compound": "O=C(CN(C(=O)c1nsc(Cl)c1Cl)c1cccc(F)c1)NC1CCCC1", "max response": "-1.97%"},
      {"compound": "C=CCN1C(=NC(=O)COc2ccccc2)SC2CS(=O)(=O)CC21", "note": "(stereo unspecified)", "max response": "-13.1%"},
      {"compound": "Cc1cccc(C(=O)OC(C)CN2CCN(C)CC2)c1", "note": "(stereo unspecified)", "max response": "41.3% (active)"},
      {"compound": "CC(=O)Nc1ccccc1OC(=O)N1CCOCC1", "max response": "11.6%"}
    ]}
  ]
}
